From PubChem BioAssay (NCATS) come the findings set out here.

Assay [1] is described as follows: qHTS Assay for Identifying Gametocytocidal Compounds (AID 743244).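 Note: actives lower the fluorescent signal which means gametocytes are killed.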 To be noted: P. falciparum 3D7 stage III-V gametocytes, alamarBlue, 72 h; max response: active compounds read low. A digest of the protocol: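 Viability read-out was resazurin reduction (alamarBlue, 24 h) measured at Ex 525/Em 598 nm. Beforehand, late-stage (III-V) 3D7 P. falciparum gametocytes at 20,000 cells/well were incubated with compound 72 h at 37C under 5% CO2.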
On the technique in general: In qHTS, concentration-response curves come from the screen itself.

Assay [2] can be described thus: qHTS assay to identify small molecule inhibitors of chordoma cells - UCH-1 (AID 1259355). Note: nearly all actives have a fitted effect of over 55% in size. In outline:
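800 cells/well, overnight attach; compounds pinned at 15 concs, then auranofin/camptothecin/doxorubicin/rubitecan/topotecan combo added; 48hr 37 C, 5% CO2; CellTiter-Glo, 30min RT, luminescence.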

Assay [3] is described as follows: qHTS assay to identify small molecule inhibitors of chordoma cells - UCH-2 (AID 1259356). Note: series mostly up to about 46 µM.
Assay [4] can be described thus: P-glycoprotein substrates identified in KB-8-5-11 adenocarcinoma cell line, qHTS therapeutic library screen (AID 1346987). Note: nearly all actives have a fitted effect of over 65% in size. Note: potency is the fitted concentration of half-maximal effect. To be noted: outcome: dose series up to 44.5 µM unless noted. A digest of the protocol: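 Human cervical adenocarcinoma KB-8-5-11 cells, selected in colchicine to over-express P-gp and assayed without it, were exposed for 72 h to titrated compounds. An ATP-based luminescent viability signal gave AC50.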

Each structure is given as a SMILES string. Results filed as inconclusive are left out. Unmarked numbers belong to inactive results. Active and inactive are the calls of the source. Calls come from the whole dose curve; as a rule, active = well fitted curve in the direction sought with a large enough effect; inconclusive = small, poorly fitted or top-dose-only effect, or another doubt; inactive = no such curve, though single readings can be large; an effect the other way counts as inactive or inconclusive. Where a SMILES comes first, the peptide text is derived from it. [ ]: non-standard residue; d: D form. pGlu = O=C1CC[C@@H](C(=O)O)N1
% is set by controls: 0 for no effect and ±100 for the full control effect.

Consider `CC1(C)C(\C=C/C=C\C=C/C=C2/N(CCCCS(=O)(=O)O)c3ccc4ccccc4c3C2(C)C)=[N+](CCCCS(=O)(=O)[O-])c2ccc3ccccc3c21`, for which the max response in assay [1] is 2.8%. In addition, the Potency entry in assay [2], in assay [3] and in assay [4] was “inactive” in each case.

As to `CC(CNC(=O)c1cccnc1)NC(=O)c1cccnc1` (configuration not stated), in assay [1], the max response was -8.6%. Also, the Potency entry in assay [2], in assay [3] and in assay [4] was “inactive” in each case.

Take `CC(O)CN(C)C` (configuration not stated): the max response in assay [1] is -6.61%. For the same compound, the Potency entry in assay [2], in assay [3] and in assay [4] was “inactive” throughout.

For `C[C@]12CCC(=O)C[C@@H]1CC[C@@H]1[C@@H]2CC[C@]2(C)C=CC[C@@H]12`, the max response in assay [1] was -3.12%. Further, the Potency entry in assay [2], in assay [3] and in assay [4] was “inactive” in each case.

With `FC(F)(F)C(F)(F)C(F)(F)C(F)(F)C(F)(F)F`, the max response in assay [1] was -2.45%. The Potency result in assay [2], in assay [3] and in assay [4] was “inactive” each time.

With `NCC(O)CC(=O)O` (configuration not stated), the max response in assay [1] is 10.8%. Also, the Potency entry in assay [2], in assay [3] and in assay [4] was “inactive” in each case.

`Cc1c(C)c2c(c(C)c1OC(=O)CCC(=O)O)CC[C@@](C)(CCC[C@H](C)CCC[C@H](C)CCCC(C)C)O2`: the max response in assay [1] was -1.05%. Moreover, the Potency result in assay [2], in assay [3] and in assay [4] was “inactive” each time.

As to `CCOC(=O)[C@@H](N)CS`, the max response in assay [1] was 0.746%. In addition, the Potency result in assay [2], in assay [3] and in assay [4] was “inactive” each time.

Regarding `CO/N=C(\C(=O)N[C@@H]1C(=O)N2C(C(=O)O)=CCS[C@H]12)c1csc(N)n1`, the max response in assay [1] is 5.71%. The Potency result in assay [2], in assay [3] and in assay [4] was “inactive” throughout.

In the case of `CCCCC[C@H](O)/C=C/[C@H]1[C@H](O)CC(=O)[C@@H]1C/C=C\CCCC(=O)O`, the max response in assay [1] is 5.55%. Also, the Potency result in assay [2], in assay [3] and in assay [4] was “inactive” in each case.

On to `CC1=C(/C=C/C(C)=C/C=C/C(C)=C/C(=O)Oc2c(C)c(C)c3c(c2C)CC[C@@](C)(CCC[C@H](C)CCC[C@H](C)CCCC(C)C)O3)C(C)(C)CCC1`, for which the max response in assay [1] was 0.0927%. The Potency result in assay [2], in assay [3] and in assay [4] was “inactive” each time.

Turning to `NC[C@@H]1O[C@H](O[C@H]2[C@@H](O)[C@H](O[C@@H]3[C@@H](O)[C@H](N)C[C@H](N)[C@H]3O[C@H]3O[C@H](CO)[C@@H](O)[C@H](O)[C@H]3N)O[C@@H]2CO)[C@H](N)[C@@H](O)[C@@H]1O`, in assay [1], the max response was 20.3%. The Potency result in assay [2], in assay [3] and in assay [4] was “inactive” throughout.

Regarding `NC(=O)c1ccc[n+]([C@@H]2O[C@H](COP(=O)([O-])OP(=O)(O)OC[C@H]3O[C@@H](n4cnc5c(N)ncnc54)[C@H](O)[C@@H]3O)[C@@H](O)[C@H]2O)c1`, the max response in assay [1] was 2.6%. Further, the Potency entry in assay [2], in assay [3] and in assay [4] was “inactive” in each case.

For `CC(C)CCCC(C)NC(C)C` (configuration not stated), in assay [1], the max response is 15.9%. The Potency entry in assay [2], in assay [3] and in assay [4] was “inactive” in each case.

`O=C[C@H](O)[C@@H](O)[C@@H](O)[C@H](O)CO`: the max response in assay [1] is -6.65%. For the same compound, the Potency entry in assay [2], in assay [3] and in assay [4] was “inactive” each time.

`CC1(C)[C@@H]2CC[C@@]1(C)[C@H](OC(=O)CSC#N)C2`: the max response in assay [1] was -3.31%. Also, the Potency entry in assay [2], in assay [3] and in assay [4] was “inactive” each time.

For the compound `CN1CCN(C(c2ccccc2)c2ccc(Cl)cc2)CC1` (configuration not stated), in assay [1], the max response is 1.98%. Also, the Potency result in assay [2], in assay [3] and in assay [4] was “inactive” in each case.

As to `OC[C@@H](O)C(O)[C@H](O)CO`, the max response in assay [1] was 3.78%. Moreover, the Potency result in assay [2], in assay [3] and in assay [4] was “inactive” throughout.

In the case of `CCOC(=O)[C@H](CS)NCCN[C@@H](CS)C(=O)OCC`, the max response in assay [1] was 2.46%. Also, the Potency result in assay [2], in assay [3] and in assay [4] was “inactive” each time.

Consider `Cn1nnnc1SCC1=C(C(=O)O)N2C(=O)[C@@H](NC(=O)[C@H](O)c3ccccc3)[C@H]2SC1`, for which the max response in assay [1] is -1.19%. The Potency entry in assay [2], in assay [3] and in assay [4] was “inactive” throughout.

For `CC(CC=O)CCCC(C)(C)O` (configuration not stated), in assay [1], the max response is 6.46%. Further, the Potency entry in assay [2], in assay [3] and in assay [4] was “inactive” each time.

`CC(=O)N=c1sc(S(N)(=O)=O)nn1C`: the max response in assay [1] is 3.69%. Moreover, the Potency result in assay [2], in assay [3] and in assay [4] was “inactive” throughout.

In the case of `CN1C(=O)C[C@@H](C(=O)N[C@@H](Cc2cnc[nH]2)C(=O)N2CCC[C@H]2C(N)=O)NC1=O`, the max response in assay [1] was 5.88%. Further, the Potency result in assay [2], in assay [3] and in assay [4] was “inactive” throughout.

On to `NC(=O)[C@@H]1C[C@]2(NC(=O)NC2=O)c2cc(F)ccc2O1`, for which, in assay [1], the max response is -13.1%. The Potency entry in assay [2], in assay [3] and in assay [4] was “inactive” each time.

Consider `CC[C@H](C)[C@H](NC(=O)[C@H](Cc1ccccc1)NC(=O)[C@H](C)NC(=O)[C@H](CC(=O)O)NC(=O)[C@H](CCCCN)NC(=O)[C@H](CO)NC(=O)[C@@H]1CCCN1C(=O)[C@@H]1CCC(=O)N1)C(=O)NCC(=O)N[C@@H](CC(C)C)C(=O)N[C@@H](CCSC)C(N)=O` ([pGlu]PSKDAFIGLM-NH2), for which the max response in assay [1] was 13.3%. For the same compound, the Potency result in assay [2], in assay [3] and in assay [4] was “inactive” throughout.

`CC12CCC(C[N+](C)(CCC[N+](C)(C)C)C1)C2(C)C` (configuration not stated): the max response in assay [1] is -4.18%. For the same compound, the Potency result in assay [2], in assay [3] and in assay [4] was “inactive” each time.

As for `C=Cc1ccc(S(=O)(=O)O)cc1`, the max response in assay [1] is -6.42%. Further, the Potency entry in assay [2], in assay [3] and in assay [4] was “inactive” throughout.

As for `CNC(=O)c1c(I)c(C(=O)NCC(=O)Nc2c(I)c(C(=O)O)c(I)c(C(=O)NCCO)c2I)c(I)c(N(C)C(C)=O)c1I`, in assay [1], the max response is 1.95%. Besides, the Potency entry in assay [2], in assay [3] and in assay [4] was “inactive” each time.

In the case of `CCOc1cc(-c2nccc3cc(OC)c(OC)cc23)cc(OCC)c1OCC`, the max response in assay [1] is -3.95%. The Potency result in assay [2] and in assay [3] was “inactive” each time. Besides, the Potency in assay [4] was 13 µM (active).

On to `CNCC(=O)N[C@@H](CCCN=C(N)N)C(=O)N[C@H](C(=O)N[C@@H](Cc1ccc(O)cc1)C(=O)N[C@H](C(=O)N[C@@H](Cc1cnc[nH]1)C(=O)N1CCC[C@H]1C(=O)N[C@@H](C)C(=O)O)C(C)C)C(C)C`, for which, in assay [1], the max response is 5.17%. For the same compound, the Potency entry in assay [2], in assay [3] and in assay [4] was “inactive” in each case.

On to `O=C1NC(=O)[C@H]2[C@@H]1[C@@H]1C=C[C@H]2C1`, for which the max response in assay [1] is -6.7%. Moreover, the Potency entry in assay [2], in assay [3] and in assay [4] was “inactive” throughout.

Turning to `CCOC(=S)SSC(=S)OCC`, in assay [1], the max response was 0.863%. Further, the Potency entry in assay [2], in assay [3] and in assay [4] was “inactive” each time.

For `CCCCC[C@H](O)/C=C/[C@H]1[C@H](O)CC(=O)[C@@H]1CCCCCCC(=O)O`, the max response in assay [1] is -10.5%. For the same compound, the Potency result in assay [2], in assay [3] and in assay [4] was “inactive” in each case.

For the compound `CC(=NCc1ccccc1)c1ccccc1O`, the max response in assay [1] was -2.19%. The Potency result in assay [2], in assay [3] and in assay [4] was “inactive” each time.

Turning to `O=C(O)Cc1cc(I)c(Oc2ccc(O)c(I)c2)c(I)c1`, the max response in assay [1] was 10.9%. In addition, the Potency result in assay [2], in assay [3] and in assay [4] was “inactive” throughout.

Consider `CN1CCc2c(c3ccccc3n2Cc2ccccc2)C1`, for which the max response in assay [1] was 9.99%. The Potency entry in assay [2], in assay [3] and in assay [4] was “inactive” each time.

For `CSCCC(N)C(=O)O` (configuration not stated), the max response in assay [1] was -5.15%. Besides, the Potency entry in assay [2], in assay [3] and in assay [4] was “inactive” throughout.

On to `CC1(C)S[C@@H]2[C@H](NC(=O)C3(N)CCCCC3)C(=O)N2[C@H]1C(=O)O`, for which the max response in assay [1] was 7.96%. Further, the Potency result in assay [2], in assay [3] and in assay [4] was “inactive” in each case.
